Laboratory results taken from ChEMBL document CHEMBL4808148, “HDAC6 screening dataset using tau-based substrate in an enzymatic assay yields selective inhibitors and activators” (2021).
Out of some 5,600 compounds screened, about 390 (7%) showed an effect of 50% or more. The entries come from a sample that favours strong results as a whole. Residues, ends and D or L forms follow the SMILES beside them.

Key:
[1] = molecular target: T1, Protein deacetylase HDAC6 (Homo sapiens) (UniProt Q9UBN7); settings: at 10 µM
T1 sequence (whole entry): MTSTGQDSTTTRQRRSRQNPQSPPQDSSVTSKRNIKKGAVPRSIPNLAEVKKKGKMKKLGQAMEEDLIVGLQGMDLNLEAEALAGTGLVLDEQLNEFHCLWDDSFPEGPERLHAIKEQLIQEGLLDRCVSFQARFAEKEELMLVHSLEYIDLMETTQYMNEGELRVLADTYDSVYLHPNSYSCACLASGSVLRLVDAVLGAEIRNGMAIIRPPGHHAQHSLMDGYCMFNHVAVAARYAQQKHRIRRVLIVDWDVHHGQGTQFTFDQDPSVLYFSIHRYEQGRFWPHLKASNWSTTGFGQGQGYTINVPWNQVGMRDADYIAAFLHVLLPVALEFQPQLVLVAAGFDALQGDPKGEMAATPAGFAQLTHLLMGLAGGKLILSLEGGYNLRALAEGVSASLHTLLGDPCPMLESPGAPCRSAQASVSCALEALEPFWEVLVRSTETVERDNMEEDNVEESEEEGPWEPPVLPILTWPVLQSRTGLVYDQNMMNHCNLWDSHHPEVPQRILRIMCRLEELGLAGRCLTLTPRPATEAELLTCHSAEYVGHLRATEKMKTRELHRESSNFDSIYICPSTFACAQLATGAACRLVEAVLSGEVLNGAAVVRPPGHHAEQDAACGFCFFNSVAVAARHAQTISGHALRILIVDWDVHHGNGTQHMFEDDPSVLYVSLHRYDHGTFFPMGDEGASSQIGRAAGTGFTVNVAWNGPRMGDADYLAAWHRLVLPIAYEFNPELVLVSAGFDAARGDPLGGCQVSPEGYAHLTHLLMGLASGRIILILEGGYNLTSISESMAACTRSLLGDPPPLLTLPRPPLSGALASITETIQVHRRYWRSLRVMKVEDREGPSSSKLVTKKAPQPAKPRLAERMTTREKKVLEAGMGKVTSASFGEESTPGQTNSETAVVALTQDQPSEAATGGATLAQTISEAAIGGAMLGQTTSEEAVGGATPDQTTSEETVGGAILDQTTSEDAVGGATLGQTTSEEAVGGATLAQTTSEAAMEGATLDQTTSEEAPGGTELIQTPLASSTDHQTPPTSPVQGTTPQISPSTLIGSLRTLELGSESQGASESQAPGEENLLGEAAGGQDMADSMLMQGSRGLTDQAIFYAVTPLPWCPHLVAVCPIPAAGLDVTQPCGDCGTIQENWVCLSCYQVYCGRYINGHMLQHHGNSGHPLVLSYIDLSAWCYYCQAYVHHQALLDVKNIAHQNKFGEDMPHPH

[2] = molecular target: Protein deacetylase HDAC6 (Homo sapiens) (UniProt Q9UBN7); settings: at 10 µM; remark: listed apart in the source

Compound | inhibition [1] [%] | inhibition [2] [%]
CC1(C)S[C@@H]2[C@H](NC(=O)[C@H](NC(=O)N3CCNC3=O)c3ccccc3)C(=O)N2[C@H]1C(=O)O | 13.9 | –
Cc1c[nH]c2ncnc(N3CCC(CN)(C(=O)Nc4cccc(OC(=O)N(C)C)c4)CC3)c12 | 25.2 | –
C[C@]12C=CC(=O)C=C1CC[C@@H]1[C@@H]2[C@@H](O)C[C@@]2(C)[C@H]1CC[C@]2(O)C(=O)COP(=O)(O)O | 22.1 | –
CN(C)c1nc(N)c(C(=O)Nc2cccnc2)nc1Cl | 100 | –
CCC(C)c1ccc(NC(=O)Cn2cnc3c2c(=O)n(C)c(=O)n3C)cc1 (stereo not drawn) | 18.1 | –
C[C@@H]1C(=O)O[C@H]2CC34[C@H]5C[C@@H](C(C)(C)C)C36[C@@H](OC(=O)[C@@H]6O)O[C@@]4(C(=O)O5)[C@]21O (stereo partly drawn) | 26.8 | –
CCn1c(O)nnc1-c1ccc(Cl)cc1 | 4.14 | –
OCCN1CCN(CCCN2c3ccccc3Sc3ccc(C(F)(F)F)cc32)CC1 | 86.6 | –
O=C(Nc1ncc(SCCN2CCCC2)s1)[C@]1(c2ccc(S(=O)(=O)C3CC3)cc2)C[C@H]1C1CCCCC1 | -4.35 | –
N#Cc1ccc2[nH]c(O)c(-c3ccc(CN4CCOCC4)cn3)c2c1 | 11.3 | –
CC(=O)O[C@H]1C[C@@H]2CC[C@@H]3[C@H](CC[C@@]4(C)[C@H]3C[C@H](N3CC[N+](C)(C)CC3)[C@@H]4OC(C)=O)[C@@]2(C)C[C@@H]1N1CC[N+](C)(C)CC1 | -3.02 | –
O=C(O)CCc1ccc(NCc2cccc3c2CCCN3CCOc2ccccc2)cc1F | 8.07 | –
Cc1cc(Nc2ncnc3ccc(NC4=NC(C)(C)CO4)cc23)ccc1Oc1ccn2ncnc2c1 | -3.24 | –
COc1cc(OC)nc(O[C@H](C(=O)O)C(OC)(c2ccccc2)c2ccccc2)n1 | -2.76 | –
CC1=C[C@H](O)CC(C)(C)[C@H]1/C=C/C(C)=C/C=C/C(C)=C/C=C/C=C(C)/C=C/C=C(C)/C=C/C1=C(C)C[C@@H](O)CC1(C)C | 5.04 | –
O=C(O)c1ccc(N2N=C(Cc3ccccc3)/C(=C\c3ccc(-c4ccccc4F)o3)C2=O)cc1 | 5.2 | –
O=C(O)CCCNC(=O)c1cccnc1 | 28.7 | –
O=C(/C=C/c1ccc2ccccc2n1)c1ccncc1 | 91.9 | –
CON(C)C(=O)[C@H](O)[C@H](Cc1ccccc1)NC(=O)c1cc2cc(Cl)ccc2[nH]1 | 5.68 | –
CCCc1ccc(C(=O)O)cc1 | 29.1 | –
OCCn1cc(-c2ccc3c(c2)CC/C3=N\O)c(-c2ccncc2)n1 | -0.22 | –

Compound | inhibition [1] [%] | inhibition [2] [%]
COc1cc(/C=C/C(N)=O)cc(OC)c1OC | 13.3 | –
O=C(O)CCCCCCNC1c2ccccc2CCc2ccccc21 | 0.36 | –
CN(Cc1cccc(-c2ccccc2)c1)C(=O)Oc1ccc(-c2ccc(C(N)=O)cc2)cc1 | 25.7 | –
O=C(OCCN1CCOCC1)c1cccnc1Nc1cccc(C(F)(F)F)c1 | 62 | –
C[C@]12CC[C@@H]3c4ccc(O)cc4CC[C@H]3[C@@H]1[C@@H](O)[C@@H](O)[C@@H]2O | 5.04 | –
Cc1cccc(C(=O)O)c1O | 35.8 | –
O=C(NCCN1CCC2(CC1)C(=O)NCN2c1cccc(F)c1)c1ccc(F)c(F)c1 | 7.38 | –
Cc1ccc(=O)n(-c2ccc(O)cc2)c1 | 1.55 | –
CO/N=C(\C(=O)N[C@@H]1C(=O)N2C(C(=O)O)=C(CSC(=O)c3ccco3)CS[C@H]12)c1csc(N)n1 | 22.4 | –
N=C(N)Nc1ccc(C(=O)Oc2ccc3cc(C(=N)N)ccc3c2)cc1 | 29.9 | –
TOCOFERSOLAN, CHEMBL2108106 | – | 6.6
CC(=O)N[C@H]1[C@@H](OC(C)C)O[C@H](COC(C)=O)[C@@H](OC(C)=O)[C@@H]1OC(C)=O | -0.18 | –
CNC1CC(c2ccc(Cl)c(Cl)c2)c2ccccc21 (stereo not drawn) | 30.3 | –
c1ccc(C2(c3ccccc3)CC2=C2NCCN2)cc1 | 17 | –
O=S(=O)(O)c1ccc(O)cc1 | 4.16 | –
Cc1[nH]cnc1-c1ccc(Cl)cc1 | 80.5 | –
Cc1cc(/C=C2\SC(=O)N(c3ccccc3)C2=O)c(C)n1-c1cccnc1 | 96.7 | –
COc1cc(OC)c(/C=C/S(=O)(=O)Cc2ccc(OC)c(OP(=O)(O)O)c2)c(OC)c1 | 6.33 | –
CSc1nc(N)cc(Oc2ccc(-c3nnc(Nc4cccc(C(F)(F)F)c4)[nH]3)cc2)n1 | 10.4 | –
CCCSc1ccc2[nH]c(NC(=O)OC)nc2c1 | 58.8 | –
CN1CCN(c2cccc3[nH]c(=O)oc23)CC1 | 26.1 | –

Compound | inhibition [1] [%] | inhibition [2] [%]
N[C@@H]1CCN(c2cccnc2)C1 | 18.5 | –
O=C(Oc1cccc2cccnc12)c1ccccc1 | 87.1 | –
CC(C)Oc1ccc(-c2cnc3c(-c4ccnc5ccccc45)cnn3c2)cc1 | -2.96 | –
CC(C)CC(NC(=O)C1CCCN1)C(=O)NCC(N)=O (stereo not drawn) (H-Pro-Leu-Gly-NH2; configuration not given here) | 40.6 | –
CCOc1cc(/C=C2/C(=O)N(c3ccccc3)N=C2C)cc(Cl)c1OCC(=O)OC | 101 | –
C[C@H]1CN(Cc2ccc(CC(=O)N3CCC(Nc4cccc(F)c4)CC3)cc2)CCN1 | 44.9 | –
NC1=NC(=O)N([C@H]2C[C@H](O)[C@@H](CO)O2)CN1 | 19.8 | –
Nc1nc(F)nc2c1ncn2[C@@H]1O[C@H](COP(=O)(O)O)[C@@H](O)[C@@H]1O | -4.37 | –
CCOC(=O)c1ccc(N(C)c2csc(-c3ccccc3)n2)cc1 | 30.7 | –
CC(=O)OC[C@H]1O[C@@](COC(C)=O)(O[C@H]2O[C@H](COC(C)=O)[C@@H](OC(C)=O)[C@H](OC(C)=O)[C@H]2OC(C)=O)[C@@H](OC(C)=O)[C@@H]1OC(C)=O | 102 | –
CCCC(CCC)C(=O)NCc1ccc2c(cnn2-c2ccccc2OC)c1 | -9.99 | –
O=C(O)CNC(=O)c1ccccc1I | 36.6 | –
O=C(Nc1cccc(C(F)(F)F)c1)Nc1ccc(Br)cc1-c1nnn[nH]1 | -9.24 | –
C=CCN1CC[C@]23c4c5ccc(O)c4O[C@H]2[C@@H](OCCOCCOCCOCCOCCOCCOCCOC)CC[C@@]3(O)[C@H]1C5 | 3.73 | –
O=C1NC(O)CCN1[C@@H]1O[C@H](CO)[C@@H](O)[C@H]1O (stereo partly drawn) | 15.9 | –
CC1(CN)Cc2ccccc2C1 | 0.58 | –
c1ccc2sc(SNC3CCCCC3)nc2c1 | 80 | –
CN(C)c1cccc(Oc2cnc(Nc3cccc(O)c3)nc2)c1 | 30.8 | –
C[C@@H](O[C@H]1OCCN(Cc2nn[nH]c2CN(C)C)[C@H]1c1ccc(F)cc1)c1cc(C(F)(F)F)cc(C(F)(F)F)c1 | 12.9 | –
CCCCCCCCCC(=O)OCCN1CCN(CCCN2c3ccccc3Sc3ccc(C(F)(F)F)cc32)CC1 | 1.38 | –
O=C(Nc1ccc(S(=O)(=O)Nc2ccccc2Cl)c(Cl)c1)c1ccccn1 | 50.8 | –

Compound | inhibition [1] [%] | inhibition [2] [%]
Fc1ccc(C(c2ccccc2)(c2ccccc2F)n2ccnc2)cc1 (stereo not drawn) | -9.89 | –
C[C@H](Oc1cc(-c2cnn(C3CCNCC3)c2)cnc1N)c1c(Cl)ccc(F)c1Cl | -7.32 | –
NC(=O)Cc1cccc(C(=O)c2ccccc2)c1N | 48.4 | –
CCCCCCCCCCCCCCCCCC(=O)OC[C@@H](O)[C@H]1OC[C@H](O)[C@H]1O | 1.06 | –
CN[C@@H]1[C@H](O[C@H]2[C@H](O[C@H]3[C@H](O)[C@@H](O)[C@H](NC(=N)N)[C@@H](O)[C@@H]3NC(=N)N)O[C@@H](C)[C@]2(O)CO)O[C@@H](CO)[C@H](O)[C@H]1O | 8.93 | –
COC(=O)C[C@@](O)(CCC(C)(C)O)C(=O)O[C@@H]1C(OC)=C[C@]23CCCN2CCc2cc4c(cc2[C@@H]13)OCO4 | -1.89 | –
Cc1nc[nH]c1CCN | 0.18 | –
NC(=O)c1nc(Nc2ccccc2)sc1NC(=O)C1CCCCC1 | 11.1 | –
Cc1cnc(Nc2ccc(F)cc2Cl)nc1-c1c[nH]c(C(=O)N[C@H](CO)c2cccc(Cl)c2)c1 | 54.4 | –
Cc1ccc(-c2csc(NC(=O)c3ccccc3)n2)c(C)c1 | 61.3 | –
Nc1ncnc2c1c(-c1cnc3[nH]ccc3c1)nn2C1CCCC1 | 27.2 | –
O=C1NC(=S)NC(=O)C1C(=O)Nc1ccccc1 | 96.3 | –
Fc1ccccc1CNCc1ccc(-c2ccnc3[nH]ccc23)cc1 | 44.7 | –
O=C1CC(=O)c2c(Cl)c(Cl)c(Cl)c(Cl)c21 | -2.09 | –
NC(=O)CN1C=CCC(C(N)=O)=C1 | -1.44 | –
COc1cc(OCc2cccc(-c3ccccc3)c2C)cc(OC)c1CN1CCCC[C@H]1C(=O)O | 64.2 | –
CNC(=O)COC(=O)NCCC1CCN(c2cccc(C)n2)CC1 | 23.1 | –
NC(Cc1ccc(O)cc1)C(=O)O (racemic) | 12.8 | –
C[C@@H]1CC2C3CCC4=CC(=O)C=C[C@]4(C)[C@@]3(F)[C@@H](O)C[C@]2(C)[C@H]1C(=O)CO (stereo partly drawn) | 6.55 | –
CCOC(=O)[C@H](CCc1ccccc1)N[C@@H](C)C(=O)N1C(=O)N(C)C[C@H]1C(=O)O | 15.9 | –
